# This is part of a sample that, as a whole, favours compounds with a hit. Of some 79,000 tested, about 15% had one in any assay. A number with no mark means an inactive call. Activity calls are given as the source filed them. No stated cut-off is given here; in the data, active means growth inhibition above about 70%; inactive means the rest.
# Legend:
# [1] = NCI Yeast Anticancer Drug Screen. Data for the rad52 strain (AID 147);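 further: 0% = growth of vehicle-treated control cultures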; settings: S. cerevisiae rad52 mutant growth inhibition, active compounds read high
# Method in brief: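 Inhibition of yeast growth, referenced to vehicle controls, was the measured output for a strain with defective DNA damage repair.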
# [2] = NCI Yeast Anticancer Drug Screen. Data for the wt1 strain (AID 149);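 further: 0% = growth of vehicle-treated wt1 cultures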; settings: S. cerevisiae wt1 strain (SPY 50644) growth inhibition, active compounds read high
# Method in brief: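 The wt1 strain was treated with compounds, and growth was compared with vehicle-treated cultures to give inhibition.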
# [3] = NCI Yeast Anticancer Drug Screen. Data for the rad50EPP+ strain (AID 151);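 further: 0% = growth of vehicle-treated control cultures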; settings: S. cerevisiae rad50 mutant strain, active compounds read high
# Method in brief: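 Genetically defined yeast (rad50EPP+, DNA damage repair alteration) is grown with compound, and inhibition of growth is expressed relative to vehicle-treated controls.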
# [4] = NCI Yeast Anticancer Drug Screen. Data for the mgt1 strain (AID 153); settings: S. cerevisiae mgt1 mutant growth inhibition, active compounds read high
# Method in brief: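 In the mgt1 strain, test compounds were added and growth inhibition was determined relative to vehicle-treated controls.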
# [5] = NCI Yeast Anticancer Drug Screen. Data for the rad50 strain (AID 155);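 further: 0% = growth of vehicle-only cultures of the same strain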; settings: S. cerevisiae rad50 strain growth inhibition, active compounds read high
# Method in brief: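 Cells are treated with compound, grown, and their growth is then scored against vehicle-only cultures of the same repair-deficient yeast strain.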
# [6] = NCI Yeast Anticancer Drug Screen. Data for the mec2-1 strain (AID 157); settings: S. cerevisiae mec2-1 strain, active compounds read high
# Method in brief: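 Each compound was tested on mec2-1 yeast, a strain altered in DNA damage repair or cell cycle control. Growth inhibition is reported relative to vehicle.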
# [7] = NCI Yeast Anticancer Drug Screen. Data for the rad14 strain (AID 159);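 further: 0% = growth of vehicle-treated control cultures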; settings: S. cerevisiae rad14 strain growth inhibition, active compounds read high
# Method in brief: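 Readout: yeast growth inhibition, referenced to vehicle-only cultures. Strain bears a defined alteration in DNA damage repair.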
# [8] = NCI Yeast Anticancer Drug Screen. Data for the sgs1 mgt1 strain (AID 161);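 further: 0% = growth of cultures given vehicle only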; settings: S. cerevisiae sgs1 mgt1 strain, active compounds read high
# Method in brief: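 Read-out: growth inhibition vs vehicle controls. Cells: mutant yeast strain deficient in DNA damage repair.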
# [9] = NCI Yeast Anticancer Drug Screen. Data for the CLN2oe strain (AID 163);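 further: 0% = growth of vehicle-only control cultures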; settings: S. cerevisiae CLN2oe strain, active compounds read high
# Method in brief: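 First, the altered yeast strain was treated with each compound; second, its growth was measured; finally, inhibition was derived by comparison with vehicle controls.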
# [10] = NCI Yeast Anticancer Drug Screen. Data for the cln2 rad14 strain (AID 165);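 further: 0% = growth equal to vehicle treated cultures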; settings: S. cerevisiae cln2 rad14 strain, active compounds read high
# Method in brief: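 Test compounds were added to cln2 rad14 yeast cultures; inhibition of growth was then determined by comparison with vehicle treatment.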
# [11] = NCI Yeast Anticancer Drug Screen. Data for the bub3 strain (AID 167); settings: S. cerevisiae bub3 mutant strain, active compounds read high
# Method in brief: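 Part of a panel of yeast mutants defective in DNA damage repair or cell cycle regulation. Each strain is grown with compound, and inhibition is calculated relative to solvent-treated cultures.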
# [12] = NCI Yeast Anticancer Drug Screen. Data for the wt2 strain (AID 169);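 further: 0% = growth of vehicle-treated yeast cultures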; settings: S. cerevisiae wt2 strain growth inhibition, active compounds read high
# Method in brief: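 The panel's yeast strains carry defined changes in DNA repair or cell cycle genes. Each strain is grown with compound, and growth loss is scored relative to vehicle.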
# [13] = NCI Yeast Anticancer Drug Screen. Data for the mlh1 strain (AID 171);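 further: 0% = growth of vehicle-treated control cultures of the same strain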; settings: S. cerevisiae mlh1 strain growth inhibition, active compounds read high
# Method in brief: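 Inhibition values reflect reduced yeast growth in the presence of compound, referenced to vehicle controls, using a strain chosen for its alteration in DNA repair or cell cycle control.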
# [14] = NCI Yeast Anticancer Drug Screen. Data for the mlh1 rad18 strain (AID 175); settings: S. cerevisiae mlh1 rad18 strain growth inhibition, active compounds read high
# Method in brief: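 Inhibition values reflect reduced growth of mutant yeast versus vehicle-treated controls following compound exposure; the mutations affect DNA damage repair.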
# [15] = at 5.0 µM (retest, dose inferred, filed as 0.5)
# [16] = at 50.0 µM (retest, dose inferred, filed as 5.0)
structure (smiles),measurement,setting,value
CSc1nc(=S)[nH]c2c1c(C)nn2-c1ccccc1,growth inhibition,[1]; at 1.2 µM,11%
same,growth inhibition,[1]; at 3.7 µM,18%
same,growth inhibition,[1]; at 11.0 µM,12%
same,growth inhibition,[1]; at 33.0 µM,11%
same,growth inhibition,[1]; at 100.0 µM,41%
same,growth inhibition,[2]; at 1.2 µM,11%
same,growth inhibition,[2]; at 3.7 µM,-2%
same,growth inhibition,[2]; at 11.0 µM,-1%
same,growth inhibition,[2]; at 33.0 µM,-4%
same,growth inhibition,[2]; at 100.0 µM,1%
same,growth inhibition,[3]; at 1.2 µM,-17%
same,growth inhibition,[3]; at 3.7 µM,-16%
same,growth inhibition,[3]; at 11.0 µM,-24%
same,growth inhibition,[3]; at 33.0 µM,-10%
same,growth inhibition,[3]; at 100.0 µM,14%
same,growth inhibition,[4]; at 1.2 µM,-19%
same,growth inhibition,[4]; at 3.7 µM,-15%
same,growth inhibition,[4]; at 11.0 µM,-3%
same,growth inhibition,[4]; at 33.0 µM,7%
same,growth inhibition,[4]; at 100.0 µM,35%
same,growth inhibition,[5]; at 1.2 µM,12%
same,growth inhibition,[5]; at 3.7 µM,-1%
same,growth inhibition,[5]; [15],39%
same,growth inhibition,[5]; at 11.0 µM,11%
same,growth inhibition,[5]; at 33.0 µM,11%
same,growth inhibition,[5]; [16],91% (active)
same,growth inhibition,[5]; at 50.0 µM,50.8%
same,growth inhibition,[5]; at 100.0 µM,11%
same,growth inhibition,[6]; at 1.2 µM,3%
same,growth inhibition,[6]; at 3.7 µM,-6%
same,growth inhibition,[6]; [15],16%
same,growth inhibition,[6]; at 11.0 µM,1%
same,growth inhibition,[6]; at 33.0 µM,-1%
same,growth inhibition,[6]; [16],97% (active)
same,growth inhibition,[6]; at 50.0 µM,45.8%
same,growth inhibition,[6]; at 100.0 µM,3%
same,growth inhibition,[7]; at 1.2 µM,9%
same,growth inhibition,[7]; at 3.7 µM,18%
same,growth inhibition,[7]; at 11.0 µM,28%
same,growth inhibition,[7]; at 33.0 µM,23%
same,growth inhibition,[7]; at 100.0 µM,34%
same,growth inhibition,[8]; [15],42%
same,growth inhibition,[8]; [16],98% (active)
same,growth inhibition,[8]; at 50.0 µM,72.1% (active)
same,growth inhibition,[9]; at 1.2 µM,-8%
same,growth inhibition,[9]; at 3.7 µM,0%
same,growth inhibition,[9]; at 11.0 µM,-4%
same,growth inhibition,[9]; at 33.0 µM,3%
same,growth inhibition,[9]; at 100.0 µM,-14%
same,growth inhibition,[10]; [15],3%
same,growth inhibition,[10]; [16],62%
same,growth inhibition,[10]; at 50.0 µM,33.8%
same,growth inhibition,[11]; at 1.2 µM,-16%
same,growth inhibition,[11]; at 3.7 µM,-6%
same,growth inhibition,[11]; [15],39%
same,growth inhibition,[11]; at 11.0 µM,-15%
same,growth inhibition,[11]; at 33.0 µM,-17%
same,growth inhibition,[11]; [16],97% (active)
same,growth inhibition,[11]; at 50.0 µM,64%
same,growth inhibition,[11]; at 100.0 µM,-14%
same,growth inhibition,[12]; at 1.2 µM,-14%
same,growth inhibition,[12]; at 3.7 µM,3%
same,growth inhibition,[12]; at 11.0 µM,5%
same,growth inhibition,[12]; at 33.0 µM,12%
same,growth inhibition,[12]; at 100.0 µM,27%
same,growth inhibition,[13]; at 1.2 µM,11%
same,growth inhibition,[13]; at 3.7 µM,9%
same,growth inhibition,[13]; at 11.0 µM,32%
same,growth inhibition,[13]; at 33.0 µM,21%
same,growth inhibition,[13]; at 100.0 µM,41%
same,growth inhibition,[14]; [15],26%
same,growth inhibition,[14]; [16],84% (active)
same,growth inhibition,[14]; at 50.0 µM,52.1%

# From PubChem BioAssay (NCI)
